Source: PubChem BioAssay AID588445 (Southern Research Specialized Biocontainment Screening …, 2011)
Records with an inconclusive call do not appear. Calls of active or inactive are those of the source. The rule behind the calls is not given here.

assay: Vero cell viability loss – purified and synthesized compounds, set 6, cytotoxicity control for M. tuberculosis inhibitor project, dose response (AID 588445); conditions: cytotoxicity counter-screen; series mostly up to 100 µM; viability: at the top concentration

SMILES	viability
CC(C)OC(=O)CSc1ncnc2c1cnn2-c1ccccc1	91.6% (inactive)
CCOC(=O)CSc1ncnc2c1cnn2-c1ccc(C)cc1C	93.2% (inactive)
CC1CC(C)CN(C(=O)C2CCC(CNc3c(N4CCCCC4)c(=O)c3=O)CC2)C1 (stereo unspecified)	94.1% [at 30 µM] (inactive)
COC(=O)CSc1ncnc2c1cnn2-c1ccc(C)cc1C	98.7% (inactive)
COc1ccc(N2CCN(C(=O)c3ccc(CNc4c(N5CCOCC5)c(=O)c4=O)cc3)CC2)cc1	96.4% (inactive)
CCOC(=O)CSc1ncnc2c1cnn2-c1ccccc1	91.5% (inactive)
